Data: the supplement of paper PMC10849652
Targets with a hit are over-represented here; the source holds about 7,900 in all. About 0.6% of all pairs of compound and target were hits.

What was measured:
Test in all cases: log2 fold change, soluble protein after heating vs DMSO (PISA); higher = thermal stabilisation; K562 cells, 10 uM, 30 min; active = over 0.2 and 3.5 SD of the protein, either way, in both replicates (recomputed)
[1] = compound: CC1=C(C=C(C=C1)NC(=O)C2=CC(=CC=C2)C(C)(C)C#N)NC3=CC4=C(C=C3)N=CN(C4=O)C
How it was run: (§1)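 For each measurement, 10 μM compound was applied for 30 min to K562 cells at 2×10^6 cells/mL. Aliquots were heated for 3 min across 48°C-58°C, pooled, and extracted in PBS with 0.5% NP-40 at 4°C; the supernatant after 21,000xg for 90 min was soluble protein. This was quantified by TMTpro 16plex LC-MS/MS with channel sums equalised, and thermal stability was reported relative to control samples from duplicates, on a log2 fold-change scale.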

[2] = compound: CC1=C(C=C(C=C1)NC(=O)C2=CC(=CC=C2)N(C)C)NC(=O)C3=CC=C(C=C3)O
How it was run: as §1

[3] = compound: CC1=CC=C(C=C1)SC2=C3C=C(SC3=CN=C2)C(=O)N
How it was run: as §1

[4] = compound: CCCCN(Cc1ccc(C(=O)NO)cc1)C(=O)Nc1ccccc1 [Nexturastat A]
How it was run: as §1

[5] = compound: CCCS(=O)(=O)Nc1ccc(F)c(C(=O)c2c[nH]c3ncc(-c4ccc(Cl)cc4)cc23)c1F [vemurafenib]
How it was run: as §1

[6] = compound: CCCS(=O)(=O)Nc1ccc(F)c(C(=O)c2c[nH]c3ncc(Cl)cc23)c1F
How it was run: as §1

[7] = compound: CCCc1cc(C)[nH]c(=O)c1CNC(=O)c1cc(-c2ccnc(N3CCN(C)CC3)c2)cc2c1cnn2C(C)C
How it was run: as §1

[8] = compound: CCN(CC)Cc1ccc2cc(COC(=O)Nc3ccc(C(=O)NO)cc3)ccc2c1 [givinostat]
How it was run: as §1

[9] = compound: CCN(CCCOc1ccc2c(Nc3cc(CC(=O)Nc4cccc(F)c4)[nH]n3)ncnc2c1)CCOP(=O)(O)O [barasertib]
How it was run: as §1

[10] = compound: CC1=NC(=CC=C1)C2=C(N=C(N2)C(C)(C)C)C3=CC4=NC=CN=C4C=C3
How it was run: as §1

Measured: log2 fold change

MFSD1 isoform 6 (UniProt Q9H3U5)
Sequence of UniProt Q9H3U5 (Q9H3U5 whole entry, looked up): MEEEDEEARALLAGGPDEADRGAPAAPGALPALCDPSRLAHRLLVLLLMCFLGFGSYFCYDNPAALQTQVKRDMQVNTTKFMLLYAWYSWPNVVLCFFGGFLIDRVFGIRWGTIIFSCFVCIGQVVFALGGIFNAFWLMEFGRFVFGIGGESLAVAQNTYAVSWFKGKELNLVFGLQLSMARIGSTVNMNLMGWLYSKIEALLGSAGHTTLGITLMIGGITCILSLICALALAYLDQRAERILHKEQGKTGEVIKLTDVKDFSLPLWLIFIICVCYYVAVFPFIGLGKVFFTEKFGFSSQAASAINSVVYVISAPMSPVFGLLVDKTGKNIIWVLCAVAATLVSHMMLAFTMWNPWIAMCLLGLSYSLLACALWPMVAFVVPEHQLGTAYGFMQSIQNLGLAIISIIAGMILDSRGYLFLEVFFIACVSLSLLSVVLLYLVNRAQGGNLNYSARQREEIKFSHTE
inactive: [1] 0.056 | [2] -0.008 | [3] -0.046 | [4] -0.106 | [5] -0.053 | [6] -0.059 | [7] 0.021 | [8] 0.008 | [9] 0.041

IK (UniProt Q13123)
inactive: [1] 0.032 | [2] 0.039 | [3] -0.035 | [10] -0.026 | [4] 0.093 | [5] 0.086 | [6] -0.002 | [7] 0.036 | [8] 0.021 | [9] 0.047

LPIN3 isoform 2 (UniProt Q9BQK8)
inactive: [1] -0.152 | [2] 0.005 | [3] -0.04 | [4] -0.014 | [5] -0.001 | [6] -0.069 | [7] -0.014 | [8] -0.006 | [9] -0.054

IL10RB (UniProt Q08334)
inactive: [1] 0.19 | [3] -0.012 | [10] -0.17 | [4] 0.082 | [5] -0.004 | [6] 0.018 | [8] 0.088 | [9] 0.063

LRBA, A0A494BZW2
inactive: [1] -0.082 | [2] 0.06 | [3] -0.048 | [10] 0.078 | [4] -0.264 | [6] 0.272 | [7] 0.038 | [8] 0.264 | [9] 0.026

MFF (UniProt Q9GZY8)
inactive: [1] -0.036 | [2] 0.002 | [3] 0.039 | [10] 0.02 | [4] 0.006 | [5] -0.013 | [6] 0.018 | [7] -0.117 | [8] 0.033 | [9] 0.036

LUM (UniProt P51884)
inactive: [1] -0.011 | [2] 0.403 | [3] 0.042 | [10] 0.061 | [4] -0.008 | [5] 0.069 | [6] -0.266 | [8] -0.108

IGFBP3 isoform 2 (UniProt P17936)
inactive: [1] -0.187 | [3] 0.1 | [10] 0.205 | [4] 0.204 | [5] 0.031 | [6] 0.076

LIMD1 (UniProt Q9UGP4)
Sequence of UniProt Q9UGP4 (Q9UGP4 whole entry, looked up): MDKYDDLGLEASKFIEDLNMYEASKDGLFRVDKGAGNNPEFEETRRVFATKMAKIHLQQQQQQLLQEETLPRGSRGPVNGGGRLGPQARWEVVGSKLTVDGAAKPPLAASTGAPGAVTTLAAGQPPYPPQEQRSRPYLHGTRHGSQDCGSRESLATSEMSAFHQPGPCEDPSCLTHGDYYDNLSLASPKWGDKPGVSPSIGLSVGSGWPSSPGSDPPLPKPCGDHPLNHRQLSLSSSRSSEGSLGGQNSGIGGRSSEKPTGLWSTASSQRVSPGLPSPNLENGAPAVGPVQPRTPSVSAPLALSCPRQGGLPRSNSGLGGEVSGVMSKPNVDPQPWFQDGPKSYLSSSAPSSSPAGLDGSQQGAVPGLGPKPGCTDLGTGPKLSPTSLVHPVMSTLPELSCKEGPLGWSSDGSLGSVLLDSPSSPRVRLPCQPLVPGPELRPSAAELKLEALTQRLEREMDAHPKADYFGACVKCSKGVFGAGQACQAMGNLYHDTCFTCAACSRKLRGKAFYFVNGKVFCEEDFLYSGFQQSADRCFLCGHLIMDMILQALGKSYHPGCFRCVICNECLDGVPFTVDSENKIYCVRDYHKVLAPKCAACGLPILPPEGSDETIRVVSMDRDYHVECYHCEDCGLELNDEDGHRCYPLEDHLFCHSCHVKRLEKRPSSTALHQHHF
inactive: [1] 0 | [2] 0.009 | [3] 0.037 | [10] -0.012 | [4] -0.022 | [5] 0.024 | [6] 0.084 | [7] 0.019 | [8] 0.02 | [9] -0.017

LRFN1 (UniProt Q9P244)
Sequence of UniProt Q9P244 (Q9P244 whole entry, looked up): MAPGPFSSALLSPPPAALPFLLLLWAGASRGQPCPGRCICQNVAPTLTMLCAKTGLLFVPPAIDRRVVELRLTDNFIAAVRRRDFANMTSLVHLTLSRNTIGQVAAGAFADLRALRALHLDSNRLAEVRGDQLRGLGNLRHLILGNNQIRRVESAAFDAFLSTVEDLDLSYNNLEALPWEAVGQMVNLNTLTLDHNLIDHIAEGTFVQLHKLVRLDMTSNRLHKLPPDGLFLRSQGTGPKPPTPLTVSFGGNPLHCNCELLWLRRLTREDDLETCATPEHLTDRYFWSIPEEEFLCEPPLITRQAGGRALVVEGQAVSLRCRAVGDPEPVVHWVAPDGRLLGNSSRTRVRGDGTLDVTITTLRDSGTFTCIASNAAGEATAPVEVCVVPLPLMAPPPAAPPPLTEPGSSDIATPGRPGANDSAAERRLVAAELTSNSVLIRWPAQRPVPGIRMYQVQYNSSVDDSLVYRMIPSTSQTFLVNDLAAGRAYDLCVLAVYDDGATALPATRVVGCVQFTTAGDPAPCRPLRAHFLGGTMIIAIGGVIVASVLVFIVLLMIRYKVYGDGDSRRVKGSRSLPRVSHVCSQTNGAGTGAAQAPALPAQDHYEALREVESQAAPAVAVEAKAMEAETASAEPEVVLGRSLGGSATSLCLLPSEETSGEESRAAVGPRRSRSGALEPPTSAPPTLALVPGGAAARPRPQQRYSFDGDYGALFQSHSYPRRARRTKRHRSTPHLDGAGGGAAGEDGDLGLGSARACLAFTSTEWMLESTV
inactive: [1] 0.052 | [2] 0.076 | [3] 0.02 | [10] -0.101 | [4] 0.241 | [5] -0.031 | [6] 0.054 | [8] -0.025 | [9] 0.037

MAPK14 (UniProt Q16539)
Sequence of UniProt Q16539 (Q16539 whole entry, looked up): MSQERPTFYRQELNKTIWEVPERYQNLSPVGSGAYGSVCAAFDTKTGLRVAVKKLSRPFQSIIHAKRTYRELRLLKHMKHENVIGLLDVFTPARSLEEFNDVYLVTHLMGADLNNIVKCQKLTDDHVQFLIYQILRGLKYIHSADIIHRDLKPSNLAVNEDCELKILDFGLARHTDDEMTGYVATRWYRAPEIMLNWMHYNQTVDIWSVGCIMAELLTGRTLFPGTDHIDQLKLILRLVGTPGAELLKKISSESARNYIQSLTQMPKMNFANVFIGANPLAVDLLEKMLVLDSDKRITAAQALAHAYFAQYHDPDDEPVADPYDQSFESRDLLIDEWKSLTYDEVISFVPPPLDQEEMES
inactive: [2] 0.615 | [3] 0.111 | [10] 0.022 | [5] 0.059 | [6] 0.339 | [7] 0.002 | [8] 0.03 | [9] -0.029
active: [1] 1.62

MCM10 (UniProt Q7L590)
Sequence of UniProt Q7L590 (Q7L590 whole entry, looked up): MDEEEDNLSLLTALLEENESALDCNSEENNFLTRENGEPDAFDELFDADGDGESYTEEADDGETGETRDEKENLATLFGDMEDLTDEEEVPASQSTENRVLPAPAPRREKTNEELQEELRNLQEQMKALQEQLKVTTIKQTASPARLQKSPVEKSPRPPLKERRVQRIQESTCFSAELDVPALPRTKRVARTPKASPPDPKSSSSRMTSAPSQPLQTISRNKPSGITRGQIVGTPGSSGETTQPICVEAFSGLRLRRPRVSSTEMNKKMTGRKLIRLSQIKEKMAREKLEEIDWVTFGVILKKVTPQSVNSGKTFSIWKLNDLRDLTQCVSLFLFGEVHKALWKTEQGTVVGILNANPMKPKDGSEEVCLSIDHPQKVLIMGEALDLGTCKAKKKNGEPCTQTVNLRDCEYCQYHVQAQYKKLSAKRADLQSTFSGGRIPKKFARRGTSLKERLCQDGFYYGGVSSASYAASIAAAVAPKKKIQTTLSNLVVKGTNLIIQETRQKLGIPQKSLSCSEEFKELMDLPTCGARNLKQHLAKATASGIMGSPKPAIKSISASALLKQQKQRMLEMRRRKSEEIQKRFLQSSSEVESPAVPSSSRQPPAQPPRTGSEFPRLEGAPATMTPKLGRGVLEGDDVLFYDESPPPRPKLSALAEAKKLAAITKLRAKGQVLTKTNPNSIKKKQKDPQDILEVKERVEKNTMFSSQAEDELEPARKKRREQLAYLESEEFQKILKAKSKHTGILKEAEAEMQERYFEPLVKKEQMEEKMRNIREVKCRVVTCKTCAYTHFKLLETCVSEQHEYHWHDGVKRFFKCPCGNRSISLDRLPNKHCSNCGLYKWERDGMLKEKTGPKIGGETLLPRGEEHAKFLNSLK
inactive: [1] 0.209 | [3] 0.166 | [10] 0.155 | [4] 0.028 | [5] -0.016 | [6] 0.217 | [7] -0.037 | [8] -0.065 | [9] -0.012

MAP3K20 isoform 2 (UniProt Q9NYL2)
inactive: [3] -0.038 | [10] 0.295 | [4] 0.16 | [6] 0.044 | [7] -0.017 | [8] 0.003
active: [1] -0.375

LOX (UniProt P28300)
Sequence of UniProt P28300 (P28300 whole entry, looked up): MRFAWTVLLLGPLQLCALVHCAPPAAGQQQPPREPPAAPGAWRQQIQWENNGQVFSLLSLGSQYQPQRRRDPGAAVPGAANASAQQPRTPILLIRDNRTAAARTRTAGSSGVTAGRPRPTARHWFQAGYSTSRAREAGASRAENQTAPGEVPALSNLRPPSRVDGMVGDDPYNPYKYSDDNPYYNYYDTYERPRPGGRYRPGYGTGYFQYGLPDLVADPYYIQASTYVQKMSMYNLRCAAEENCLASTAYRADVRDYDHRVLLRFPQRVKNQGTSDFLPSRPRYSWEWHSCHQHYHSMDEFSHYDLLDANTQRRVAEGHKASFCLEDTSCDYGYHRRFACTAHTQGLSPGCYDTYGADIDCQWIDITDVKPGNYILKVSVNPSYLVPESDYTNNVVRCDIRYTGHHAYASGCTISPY
inactive: [7] -0.269 | [8] 0.087 | [9] -0.129

IPP (UniProt Q9Y573)
inactive: [9] -0.139

MAP2K5 (UniProt Q13163)
inactive: [2] -0.085 | [10] 0.017

MAP4K4 isoform 6 (UniProt O95819)
Sequence of UniProt O95819 (O95819 whole entry, looked up): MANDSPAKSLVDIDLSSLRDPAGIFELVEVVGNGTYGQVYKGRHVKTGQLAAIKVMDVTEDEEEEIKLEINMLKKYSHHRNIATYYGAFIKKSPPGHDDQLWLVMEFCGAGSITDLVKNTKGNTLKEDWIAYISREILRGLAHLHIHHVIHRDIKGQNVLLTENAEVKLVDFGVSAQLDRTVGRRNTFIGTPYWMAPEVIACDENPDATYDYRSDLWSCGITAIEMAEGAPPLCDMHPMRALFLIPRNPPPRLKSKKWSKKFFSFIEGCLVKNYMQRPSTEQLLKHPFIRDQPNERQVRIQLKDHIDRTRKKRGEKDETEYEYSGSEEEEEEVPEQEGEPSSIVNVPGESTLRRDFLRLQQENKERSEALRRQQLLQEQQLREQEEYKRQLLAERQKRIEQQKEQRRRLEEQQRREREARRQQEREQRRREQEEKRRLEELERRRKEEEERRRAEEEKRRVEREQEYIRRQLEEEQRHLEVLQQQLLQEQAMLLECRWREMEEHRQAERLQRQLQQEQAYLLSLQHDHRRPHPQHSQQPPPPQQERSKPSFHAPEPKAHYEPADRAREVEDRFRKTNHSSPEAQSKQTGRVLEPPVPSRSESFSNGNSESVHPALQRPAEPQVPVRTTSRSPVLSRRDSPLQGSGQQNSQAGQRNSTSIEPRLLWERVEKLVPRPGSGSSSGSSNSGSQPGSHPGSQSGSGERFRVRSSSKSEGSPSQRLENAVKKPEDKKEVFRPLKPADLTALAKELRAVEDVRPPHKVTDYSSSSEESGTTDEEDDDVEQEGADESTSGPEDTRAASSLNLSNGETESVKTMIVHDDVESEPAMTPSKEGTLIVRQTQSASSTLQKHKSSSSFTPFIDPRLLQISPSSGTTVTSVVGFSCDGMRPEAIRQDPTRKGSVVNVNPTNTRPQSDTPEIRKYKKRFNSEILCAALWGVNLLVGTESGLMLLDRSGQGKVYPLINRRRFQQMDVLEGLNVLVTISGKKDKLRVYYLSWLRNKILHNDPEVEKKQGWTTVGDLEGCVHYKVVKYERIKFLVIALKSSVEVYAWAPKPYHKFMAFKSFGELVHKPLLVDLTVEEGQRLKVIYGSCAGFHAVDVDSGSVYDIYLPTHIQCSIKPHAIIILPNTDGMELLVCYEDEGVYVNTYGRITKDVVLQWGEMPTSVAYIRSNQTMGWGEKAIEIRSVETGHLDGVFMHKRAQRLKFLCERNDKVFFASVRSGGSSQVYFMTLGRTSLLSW
inactive: [1] -0.031 | [5] -0.052 | [7] 0.393

KIF1B isoform 3 (UniProt O60333)
inactive: [5] -0.244 | [7] -0.006
